# “And” between values parts separate entries of the source, which are not always exact repeats. Equal entries are not always repeated. The campaign covered roughly 330,000 compounds. About 900 (0.27%) were called active.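 Rule for the calls: active = inhibition above the campaign's mean inhibition across all tested compounds plus 3 SD (cut at about 9.9% in these data); inactive = the rest.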 What follows is part of a selection rich in actives, with near analogues and random picks from the rest. Some compounds were tested as several samples or in several runs, with calls that do not always agree.
# Test: E. coli V3065 growth inhibition, primary screen, counter-screen for AddAB inhibitor project, absorbance, OD600 (AID 449728);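 note: uninfected addAB+ strain grown without phage in ampicillin broth; 0% = DMSO wells and 100% = ciprofloxacin 0.95 µg/ml wells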
# Conditions: 18 h, at 11.9 µM, stronger effect = higher value
row,SMILES,inhibition
1,C=CCn1c(=O)c(C(=O)NCc2ccc3c(c2)OCO3)c(O)c2ccccc21,13.5% (active)
2,O=C(Nc1cccnc1Cl)c1cc(-c2ccccc2O)on1,-1.11% (inactive)
3,COc1ccc(C(=O)COC(=O)c2ccc3ccccc3n2)cc1,0.25% (inactive)
4,Oc1c(Br)cccc1/C=N/Nc1c(F)c(F)c(F)c(F)c1F,0.5% (inactive)
5,COc1cccc(OC)c1C(=O)NC(=S)NCc1ccco1,1.37% (inactive)
6,Cc1nnc(N/N=C/c2ccccn2)[nH]c1=O,12.1% (active)
7,COC(=O)N/N=C/c1cn(CCCOc2ccc(C)cc2)c2ccccc12,-2.32% (inactive)
8,CCC1OC(c2ccc([N+](=O)[O-])cc2)=Nc2ccccc21 (configuration not stated),-1.44% (inactive)
9,CN(C)[C@@H]1C(=O)C(C(N)=O)=C(O)[C@@]2(O)C(=O)C3=C(O)c4c(O)ccc(Cl)c4[C@@H](O)[C@H]3C[C@@H]12,102% (active)
10,COc1ccc(S(=O)(=O)N2CCOCC2)cc1NC(=O)CSc1ncnc2ccccc12,-2.21% (inactive)
11,Cc1nnc(SCC2=C(C(=O)O)N3C(=O)C(NC(=O)Cn4nc(C)c(Cl)c4C)C3SC2)s1 (configuration not stated),1.18% (inactive)
12,O=C(/C=C/c1ccc([N+](=O)[O-])o1)NNC(=O)c1ccc(F)cc1,97.9% (active)
13,CN1CCN(c2cc3c(cc2F)c(=O)c(C(=O)O)cn3CCF)CC1,100% (active)
14,CC(C)(C)N(Cc1ccccc1)C(=O)COC(=O)CCc1c[nH]c2ccccc12,-1.13% (inactive)
15,CC(C)(C)NC(=O)COC(=O)c1cc(Cl)ccc1[N+](=O)[O-],16% (active)
16,CCCc1nnc(SCC(=O)Nc2ccc(C(=O)OCC)cc2)o1,-1.1% (inactive)
17,C/C(N)=C(/C#N)C(=O)COC(=O)C1CCN(C(=O)c2ccc(Cl)cc2)CC1,-2.66% (inactive)
18,C=C1c2c(Cl)ccc(O)c2C(O)=C2C(=O)[C@]3(O)C(O)=C(C(N)=O)C(=O)[C@@H](N(C)C)[C@@H]3[C@@H](O)C12 (some centres not stated),103% (active)
19,O=C(O)C(c1ccccc1)N1C(=O)/C(=C\c2ccc(-c3cccc(Cl)c3)o2)SC1=S (configuration not stated),-3.78% (inactive)
20,CSCCC(NS(=O)(=O)/C=C/c1ccccc1)C(=O)N1CCC(C)CC1 (configuration not stated),-0.42% (inactive)
21,CC(C)(C)N(Cc1ccccc1)C(=O)c1ccncc1,-2.63% (inactive)
22,O=C(CCCN1C(=O)CCC1=O)Nc1ccc(Cl)c(C(F)(F)F)c1,-1.92% (inactive)
23,Oc1cccc(/C=N/Nc2ccc(Cl)nn2)c1O,19.4% (active)

row,SMILES,inhibition
1,CCCCCOc1ccc(CSC2=NCCN2)cc1[N+](=O)[O-],0.17% (inactive)
2,COc1ccc(CSc2nnnn2-c2ccc(O)cc2)cc1F,-0.34% (inactive)
3,Cc1c(C=O)c2ccccc2n1CC(=O)O,2.1% (inactive)
4,COc1ccc(CCNC(=O)/C(C#N)=C2\N=C(NC(=O)c3cccs3)c3ccccc32)cc1,-0.34% (inactive)
5,CCCCCC1CC(COc2ccccc2)OC1=O (configuration not stated),-0.64% (inactive)
6,O=S(=O)(c1ccc(Br)cc1)n1ccc2ccccc21,0.82% (inactive)
7,CCOC(=O)c1c(CC(C)C)csc1/N=C/C1=C(O)CCCC1=O,-1.62% (inactive)
8,O=C(Oc1ccc([N+](=O)[O-])cc1)c1ccc2ccccc2n1,0.89% (inactive)
9,O=C1CN(C(=O)COC(=O)C2CC(=O)N(Cc3ccco3)C2)c2ccccc2N1 (configuration not stated),-0.37% (inactive)
10,C/C(=C/C(=O)N1CCN(C)CC1)C(=O)O,0.17% (inactive)
11,CSc1cc(C)[nH]c(=O)n1,-2.18% (inactive)
12,COCCn1c(SCC(=O)Nc2cc(OC)ccc2OC)nc2c(c1=O)SC(C)C2 (configuration not stated),-0.66% (inactive)
13,Cc1cc(=O)oc2cc(OCC(=O)N3CCN(c4ccc(F)cc4)CC3)c(Cl)cc12,1.94% (inactive)
14,CC(=O)NN1C(=O)c2ccccc2NC1c1ccccc1 (configuration not stated),0.86% (inactive)
15,CCCCN(CC)CCNC(=O)c1[nH]c(C)c(C(C)=O)c1C,-0.92% (inactive)
16,COC(=O)c1c(NC(=O)COC(=O)[C@@H](NS(=O)(=O)c2ccccc2)C(C)C)sc2c1CCC2,-2.57% (inactive)
17,CCOc1ccc(/C=C/C(=O)OCC(=O)c2ccccc2OC)cc1OC,2.19% (inactive)
18,CSc1ccccc1NC(=O)C(C)N1C(=O)c2ccccc2S1(=O)=O (configuration not stated),-0.94% (inactive)
19,Cc1cc2c(cc1C)[n+](C)cn2CC(O)COCC1CC=CCC1 (configuration not stated),-1.13% (inactive)
20,CCCC(=O)OCC(=O)Nc1cc(Cl)ccc1[N+](=O)[O-],0.59% (inactive)
21,CCn1c(=O)c([N+](=O)[O-])c(NCc2ccc3c(c2)OCO3)c2ccccc21,0.41% (inactive)
22,Cc1[nH]nc(SCC(=O)NCC(C)C)c1[N+](=O)[O-],-0.08% (inactive)
23,C=CC1=C(C(=O)O)N2C(=O)[C@@H](NC(=O)/C(=N\OCC(=O)O)c3csc(N)n3)[C@H]2SC1,97.5% (active)

row,SMILES,inhibition
1,CCOc1ccccc1NC(=O)C12CC3CC(C1)CC(c1ccc(C)cc1)(C3)C2,26.6% (active)
2,CCn1c(/C=C/c2ccc([N+](=O)[O-])o2)nc2ccccc2c1=O,21.6% (active)
3,CONC(=O)c1cc(OCC(F)(F)F)ccc1OCC(F)(F)F,-0.41% (inactive)
4,C[N+]1(CCNC(=O)/C=N/O)CCCCC1,-1.11% (inactive)
5,CCCCCCCCCCCC(=O)O,-2.17% (inactive)
6,Cc1cc(C)cc(C(=O)NC2C(=O)N3C(C(=O)O)=C(CSc4nnc(C)s4)CSC23)c1 (configuration not stated),-0.85% (inactive)
7,CCCCOC(=O)CCCc1ccc([N+](=O)[O-])cc1[N+](=O)[O-],0.76% (inactive)
8,COc1cc(OC)c2c(c1)OC(=O)CC2c1cc(OC)c(OC)c(OC)c1 (configuration not stated),2.5% (inactive)
9,CCCCOc1ccc(CSC(=N)N)cc1[N+](=O)[O-],10.1% (active)
10,CCOc1ccccc1NC(=S)N1CCN(c2cccc(C)c2C)CC1,0.08% (inactive)
11,O=C1CN(C(=O)COC(=O)c2cnc(Cl)c(Cl)c2)c2ccccc2N1,1.7% (inactive)
12,CCn1cc(S(=O)(=O)c2cccc(C)c2)c(=O)c2cc(F)c(N3CCN(C)CC3)cc21,-4.05% (inactive)
13,COc1ccc(OCc2nnc3n2N=C(c2ccccc2)C(CC(=O)O)S3)cc1 (configuration not stated),-0.43% (inactive)
14,O=C(CNCCO)NC12CC3CC(CC(C3)C1)C2,-2.56% (inactive)
15,CCCn1nc(Oc2nc(NC(C)C)nc(N(C)C)n2)ccc1=O,-1.48% (inactive)
16,O=C(Cc1c(F)cccc1Cl)Nc1ncc([N+](=O)[O-])s1,7.15% (inactive)
17,O=C(OCC1O[C@@H](OC(=O)c2cc(O)c(O)c(O)c2)[C@@H](OC(=O)c2cc(O)c(O)c(O)c2)[C@@H](OC(=O)c2cc(O)c(O)c(O)c2)[C@@H]1OC(=O)c1cc(O)c(O)c(O)c1)c1cc(O)c(O)c(O)c1 (some centres not stated),23.6% (active)
18,COc1cc(Cl)c(C)cc1NC(=O)COC(=O)c1cc(SC)ccc1Cl,-0.93% (inactive)
19,COc1ccc2c(C(=O)c3ccc(C)cc3)n(CCC(N)=O)[n+]([O-])c2c1,-1.03% (inactive)
20,Cc1ccc(NC(=O)C(C)OC(=O)Cc2c[nH]c3ccccc23)cc1S(=O)(=O)N1CCOCC1 (configuration not stated),-2.87% (inactive)
21,O=C(CC(O)(C(F)(F)F)C(F)(F)F)Nc1ccc(Cl)c(Cl)c1,17.7% (active)
22,COC(=O)N/N=C/c1c[n+]([O-])c2ccccc2[n+]1[O-],93.8% (active)
23,Cc1ccc(NC(=O)CN(C)C(=O)c2ccc(Br)o2)cc1,0.43% (inactive)

row,SMILES,inhibition
1,O=C(COC(=O)c1cc(S(=O)(=O)N2CCCCC2)ccc1Cl)NCc1ccco1,-0.84% (inactive)
2,COC(=O)c1ccc(COC(=O)CNC(=O)c2cccc(OC)c2)o1,-0.35% (inactive)
3,Cc1nn2c3cc(N4CCOCC4)ccc3nc2c2ccccc12,0.55% (inactive)
4,COc1ccc(-c2ccc(CCC(=O)O)n2NC(=O)c2ccc(C(C)(C)C)cc2)cc1,2.02% (inactive)
5,Cc1ccc(NC(=O)CCCNC(=O)c2ccc(Cl)cc2)cc1S(=O)(=O)N1CCOCC1,-1.94% (inactive)
6,CCc1ccccc1NC(=O)CN(c1ccc(OC)cc1OC)S(=O)(=O)c1ccccc1[N+](=O)[O-],-0.37% (inactive)
7,CO/N=C(\C(=O)N[C@@H]1C(=O)N2C(C(=O)O)=C(COC(C)=O)CS[C@H]12)c1csc(N)n1 (stereo in doubt),98.5% (active) and 97.8% (active) and -0.69% (inactive)
8,CC1(C)CC2CC(C)(CN2c2ncnc3ccc(Br)cc23)C1 (configuration not stated),-0.09% (inactive)
9,Oc1ccc(Br)cc1/C=N/Nc1ccccn1,9.57% (inactive)
10,CC(C)(C)OC(=O)C1=C(CO)CS[C@@H]2[C@H](NC(=O)Cc3ccccc3)C(=O)N12,1.43% (inactive)
11,COc1ccc(OC)c(CCNC(=O)c2nn(C)c3c2CS(=O)(=O)c2ccccc2-3)c1,0.84% (inactive)
12,O=C(/C=C/c1ccccc1Cl)Nc1ccc(S(=O)(=O)Nc2ncccn2)cc1,0.84% (inactive)
13,COC(=O)C1=C(C)N(C)C(=O)NC1c1ccc([N+](=O)[O-])o1 (configuration not stated),0.52% (inactive)
14,CCOC(=O)c1ccc(NC(=O)Cn2cnc3cc(C)c(C)cc32)cc1,16.7% (active)
15,COc1ccc(C)cc1N(CC(=O)NC(C)c1ccccc1)S(C)(=O)=O (configuration not stated),0.84% (inactive)
16,O=C(Nc1cccc2c1N(C(=O)c1ccco1)CCC2)c1ccco1,0.81% (inactive)
17,Cc1ccc(-n2c(C)nnc2SCC(=O)NC2CC2)cc1,0.84% (inactive)
18,Nc1nonc1-n1nnc(C(=O)N/N=C/c2c[nH]c3ccccc23)c1-c1ccccc1,0% (inactive)
19,O=C(NCc1ccncc1)C(=O)NCc1ccco1,-0.95% (inactive)
20,COc1ccc(C(=O)CC(=O)C(=O)Nc2cc([N+](=O)[O-])ccc2OC)cc1,-2.64% (inactive)
21,Cc1occc1C(=O)NC1CCCN(Cc2ccc(CC(C)C)cc2)C1 (configuration not stated),-0.68% (inactive)
22,O=[N+]([O-])c1ccc(N=Cc2c(O)ccc3ccccc23)cc1,25% (active)
23,C=CCN(Cc1nc(-c2cc(OC)c3c(c2)OCO3)oc1C)C1CCS(=O)(=O)C1 (configuration not stated),-0.09% (inactive)

# From PubChem BioAssay AID449728 (The Scripps Research Institute Molecular Screening Center, 2010)
